From PubChem BioAssay (NCATS) come the findings set out here.

Inconclusive results are not listed. Entries that show only a call come without a potency. Where a structure was tested more than once in an assay, its records may differ in their call. The source made the active and inactive calls. Calls come from the whole dose curve; as a rule, active = well fitted cell-killing curve with a large enough effect; inconclusive = small, poorly fitted or top-dose-only effect, or effect the other way; inactive = no such curve, though single readings can be large or run the other way.
Potency is the fitted concentration of half-maximal effect.

This experiment in a line: Viability qHTS for spleen associated tyrosine kinase inhibitor (SYKi) naive MV4-11 cells (AID 1963823). Note: nearly all actives have a fitted effect of over 40% in size. As to conditions: MV4-11 AML viability, CellTiter-Glo luminescence, 72 h; series mostly up to 45 µM. A digest of the protocol:
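Viability of MV4-11 AML cells lacking prior SYK inhibitor exposure is scored by CellTiter-Glo luminescence following 72 hr compound incubation at 37 C, 5% CO2, seeded at 500 cells per well.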
Regarding `COC(=O)C1=COC(O[C@@H]2O[C@H](CO)[C@@H](O)[C@H](O)[C@H]2O)C2C(C)C(=O)CC12` (some centres not stated), the Potency result is “inactive”. As for `CC1(C(=O)O)CCCC2(C)C3CCC4CC3(CCC12)CC4=O` (configuration not stated), the Potency is 13000 nM (active).

Regarding `COc1cc(C2c3cc(O)c(OC)cc3CC(CO)C2CO)ccc1O` (configuration not stated), the Potency result is “inactive”. Same read-out and setting: with `CC1(C(=O)O)CCCC2(C)C3CCC4CC3(CCC12)CC4(O)CO` (configuration not stated) the entry was “inactive”; with `OC[C@@]1(O)CO[C@@H](OC[C@H]2O[C@@H](Oc3c[nH]c4ccccc34)[C@H](O)[C@@H](O)[C@@H]2O)[C@@H]1O`, “inactive”. Consider `Cn1c(CNc2ccc(C(=N)N)cc2)nc2cc(C(=O)N(CCC(=O)O)c3ccccn3)ccc21`, for which the Potency is 4610 nM (active) and the viability (% of control) was 81.5% [at 0.588 µM] (inactive). Consider `C[C@@H]1CC[C@]2(C(=O)O)CC[C@]3(C)C(=CCC4[C@@]5(C)C[C@@H](O)[C@H](O)[C@@](C)(CO)C5CC[C@]43C)C2[C@H]1C` (some centres not stated), for which the Potency entry was “inactive”.

Consider `Nc1nonc1-c1nc2cnccc2n1C1CC1`, for which the Potency is 2060 nM (active). On the same count and under the same terms, with `COc1cc(C(CO)CO[C@@H]2O[C@H](CO)[C@@H](O)[C@H](O)[C@H]2O)ccc1O` (some centres not stated) the entry was “inactive”; with `O=C(/C=C/c1ccc(O)cc1)OC[C@H]1O[C@@H](O/C(=C\c2ccccc2)C(=O)O)[C@H](O)[C@@H](O)[C@@H]1O`, “inactive”. Same read-out and setting: with `C=CC1(C)C=C2C(=O)OC(=O)C3=C(CCCC3(C)C)C2(O)CC1` (configuration not stated) the entry was “inactive”. The same measure, in the same setting: under `CC(C)(OC1OC(CO)C(O)C(O)C1O)C1CCC(O)(CO)C2CC(O)C(C)(O)C2C1` (configuration not stated) stands “inactive”. Take `CC[C@H](C)[C@H](NC(=O)[C@H](Cc1ccc(O)cc1)NC(=O)[C@@H](N)C(C)C)C(=O)N[C@@H](Cc1cnc[nH]1)C(=O)N1CCC[C@H]1C(=O)N[C@@H](Cc1ccccc1)C(=O)O`: the viability (% of control) was 98.9% [at 4.97 µM] (inactive). Turning to `O=C(Nc1nc2ccccc2n1CCc1ccccc1)c1ccccc1`, the Potency result was “inactive”.

With `C=CC(=O)Nc1cc(-n2c(=O)ccc3cnc4ccc(-c5ccc(NS(C)(=O)=O)cc5)cc4c32)ccc1C`, the Potency was 1160 nM (active). For the compound `Cc1csc(N(C(=O)CSc2ccc(-c3ccccc3)nn2)C2CC2)n1`, the Potency result is “inactive”. Still for that read-out and setting: under `CSc1ccc2c(c1)C(N1CCN(C)CC1)Cc1ccccc1S2` (configuration not stated) stands 11900 nM (active); under `C/C1=C\C[C@H](O[C@@H]2O[C@H](CO)[C@@H](O)[C@H](O)[C@H]2O)/C(C)=C/[C@H]2OC(=O)[C@H](C)[C@@H]2CC1`, “inactive”. Same read-out and setting: under `CN1CCN(C(=O)c2ccc(Nc3nccc(-c4cccs4)n3)cc2Cl)CC1` stands 731 nM (active). For `CC[C@H](Nc1ncnc2nc[nH]c12)c1nc2cccc(F)c2c(=O)n1-c1ccccc1`, the viability (% of control) is 57.2% [at 9.25 µM] (inactive) and the Potency was 332 nM (active). Regarding `CCC(C)/C=C(C)/C=C/C1=CC2=C(Cl)C(=O)C(C)(OC(C)=O)C(=O)C2=CN1C1CCCCN(C(CCC(N)=O)C(=O)O)C1=O` (configuration not stated), the Potency result was “inactive”. On the same count and under the same terms, under `CC1=C2C3OC(=O)C(C)C3(O)CCC2(C)CCC1` (configuration not stated) stands “inactive”.

Turning to `Cc1c(C(=O)Nc2ccc(N3CCC(N4CCOCC4)CC3)c(C#N)c2)cnn1-c1ccc(Cl)cc1`, the Potency is 116 nM (active). On the same count and under the same terms, under `CC(=O)O[C@H]1C[C@@H](O)C(C)(C)C2C[C@@H](OC(C)=O)[C@@]3(C)C4=CCC(C(CO)CC(O)C5OC5(C)C)[C@]4(C)CCC3[C@]21C` (some centres not stated) stands “inactive”. Consider `CCNc1nc2c(ncn2[C@H]2C[C@H](O)[C@@H](CO)O2)c(=O)[nH]1`, for which the Potency entry was “inactive”. The same measure, in the same setting: under `Cc1cc(-c2ncc(-c3cccnc3)cc2/C=C/c2ccccc2)cnc1-c1cccnc1` stands “inactive”; under `CCc1c(C)nc2c(-c3cnn(-c4cc(CO)ccn4)c3)c[nH]n2c1=O`, “inactive”. Same read-out and setting: under `O=S(=O)(c1ccc(S(=O)(=O)n2cnc3ccccc32)cc1)N1CCCCCC1` stands “inactive”; under `CC(C)(O)c1ccc2c(c1)C(O)CC1C(C)(C(=O)O)CCCC21C` (configuration not stated), “inactive”. On to `CC(=O)OC(CSC1CCC(=O)OC(C)CCC(=O)C1)C(=O)O` (configuration not stated), for which the Potency result is “inactive”.

For the compound `CCC(CC)n1ccc2c(C(=O)NCc3c(C)cc(C)[nH]c3=O)cc(C#N)cc21`, the Potency result was “inactive”.

With `CCCC(=O)O[C@@H]1[C@@H]2[C@@H](OC(C)=O)[C@]3(C)C(=O)[C@H]4[C@@H](OC(C)=O)C(C)(C)C[C@H]4[C@]3(C)C(=O)[C@@]2(OC(C)=O)C[C@@H]1C`, the Potency entry is “inactive”. Take `C[C@@H]1C[C@H]2O[C@@H]2/C=C\C=C\C(=O)Cc2c(Cl)c(O)cc(O)c2C(=O)O1`: the viability (% of control) was 9.93% [at 9.25 µM] (inactive) and the Potency was 32.1 nM (active).

Take `Cc1ccc(NC(=O)c2cccc(C(C)(C)C#N)c2)cc1Nc1ccc2ncn(C)c(=O)c2c1`: the Potency was 1180 nM (active).
